# Test results as given in publication PMC7819943, “Rice protein-binding microarrays: a tool to detect cis-acting elements near promoter regions in rice”.
# In all, about 68,000 sequences were measured (“fluorescence intensity (a.u.)”: median about 9,100, highest 2% from about 16,000 on). Only a selection was taken, and the highest values are over-represented in it overall.
# Biological target: OsWRKY34 (Oryza sativa, UniProt Q0JBA9 1-250)
# Assay: protein-binding microarray (RPBM); PBS, 2% BSA, 51.3 ng/ul salmon testes DNA, 50 uM zinc acetate, 200 nM TF, 25 C, 1 h; high values mean tight binding
# Conditions: protein: recombinant; tags: N-terminal polyhistidine and DsRed monomer fusion (pET32a); label: CyDye5-dUTP incorporated in the synthesized complementary strand; 3' TTTTT single-stranded linker to array surface; dsDNA, one strand shown
# Procedure, shortened: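 Binding signal is reported as fluorescence intensity per feature (arbitrary units) from an Axon 4000B scanner. Incubation used 200 nM of each Ni–NTA-purified, N-terminally polyhistidine- and DsRed-fused transcription factor from E. coli BL21-CodonPlus on a double-stranded custom Agilent array for 1 h at 25 °C, with 50 µM zinc acetate in the buffer, followed by washing.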
# OsWRKY34, sequence (Q0JBA9 entry or part of it): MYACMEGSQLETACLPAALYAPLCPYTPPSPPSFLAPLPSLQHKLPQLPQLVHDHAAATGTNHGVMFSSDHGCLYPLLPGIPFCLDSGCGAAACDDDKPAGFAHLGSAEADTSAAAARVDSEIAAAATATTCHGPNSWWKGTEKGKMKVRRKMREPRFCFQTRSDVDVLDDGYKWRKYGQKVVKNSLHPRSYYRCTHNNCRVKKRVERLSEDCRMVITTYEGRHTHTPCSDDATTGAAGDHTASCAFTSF
row,Sequence,binding signal
1,GTGTATTTATGGTTTTTTTTTCAACGTTTGACCATCCGTTCGGAGTCACCTAGTGCAG,12300 fluorescence intensity (a.u.)
2,CCCACGTATTCCCCACCTTATCTCACTGTCTCGTGGGCCCCGGAGTCACCTAGTGCAG,10500 fluorescence intensity (a.u.)
3,TGCGCTCATGGCCATCCATTTTCTTCTTCTTCTTTTTTTTCGGAGTCACCTAGTGCAG,10300 fluorescence intensity (a.u.)
4,AGTAATTTATGTTTGACTATTTTTTTAAAAATTTTTTATGCGGAGTCACCTAGTGCAG,10800 fluorescence intensity (a.u.)
5,CGGCCGTCCGCCATCTGCAAAAGGTGTTTTTTCACATGCCCGGAGTCACCTAGTGCAG,8560 fluorescence intensity (a.u.)
6,CCCGAACCCACCACCTCCGCCCATTTCCGCCTCCTCTCGACGGAGTCACCTAGTGCAG,9190 fluorescence intensity (a.u.)
7,TTTACATCTAATATTTTTTATTTGGGGTTCAGCGGGCATTCGGAGTCACCTAGTGCAG,11100 fluorescence intensity (a.u.)
8,ATTTGTTCCCATCCATCTCGGCCCTGTCGCCATTGTGCCACGGAGTCACCTAGTGCAG,9450 fluorescence intensity (a.u.)
9,TTTGACGCTGTTGACTTTTTTTAACATGTTTGACTGTTCGCGGAGTCACCTAGTGCAG,32700 fluorescence intensity (a.u.)
10,ATCCGATCTCTCTTCTCATTCTCTTCTCTTGGTTTGGGGTCGGAGTCACCTAGTGCAG,8220 fluorescence intensity (a.u.)
11,AGGTTCTATGACAGTATTGCACCCGGTTTTGTCAGCTGACCGGAGTCACCTAGTGCAG,8600 fluorescence intensity (a.u.)
12,TGTTTGACACCGTTGACTTTTTAGTCGTGTTTGACCATTCCGGAGTCACCTAGTGCAG,24400 fluorescence intensity (a.u.)
13,TTACAAACAAAAACTCAAAATCCCTTATATTTTGGGACAGCGGAGTCACCTAGTGCAG,64700 fluorescence intensity (a.u.)
14,TTTTCTTGTTTGATTGACATAATGGGCCCTACATATTTTTCGGAGTCACCTAGTGCAG,8440 fluorescence intensity (a.u.)
15,GCCGCGGCGGAGCTCCCGTTTCCGTTGCCGTCTCCGGCGCCGGAGTCACCTAGTGCAG,11000 fluorescence intensity (a.u.)
16,CATCGTTGACCAAGAATAAGAACAGCGAATTTGCATAATGCGGAGTCACCTAGTGCAG,14700 fluorescence intensity (a.u.)
17,TTGGTTGTGTGTGTGCCGCCGCGAGCCCGTGACGGCGCCCCGGAGTCACCTAGTGCAG,9390 fluorescence intensity (a.u.)
18,TCGAAATATTTGACACCGTTGACTTTTTAGCACATGTTTGCGGAGTCACCTAGTGCAG,35300 fluorescence intensity (a.u.)
19,TCAAAATATTTGACACCGTTGACTTTTTAGGACGTGTTTACGGAGTCACCTAGTGCAG,24900 fluorescence intensity (a.u.)
20,GGCTTCCCGTTGCGCGCGCGTCCCATCCTCGCCGGCGCTTCGGAGTCACCTAGTGCAG,8470 fluorescence intensity (a.u.)
21,AGGTTGCCAGCGTGTGGGGTGGGTTATTTTCGTGTGCGGGCGGAGTCACCTAGTGCAG,11100 fluorescence intensity (a.u.)
22,CGCCCCTCCCCTTTGGCGCCGCCGCGCCTGCGTTGACCCTCGGAGTCACCTAGTGCAG,8230 fluorescence intensity (a.u.)
23,CAGTAATTGTCACTATCTTATTACACATTATTCTGTCCAGCGGAGTCACCTAGTGCAG,8060 fluorescence intensity (a.u.)

row,Sequence,binding signal
1,GATCCAAGAGTGGAGAAGGAGAGGGGTGGGGAGCCGGCGACGGAGTCACCTAGTGCAG,9460 fluorescence intensity (a.u.)
2,CCCCTATTTTGTTACCTCATTATTCTCGTATTCCCCTTTTCGGAGTCACCTAGTGCAG,9810 fluorescence intensity (a.u.)
3,ATACTCTCATTTTTGTTTGCTCTATTCTTTGCTTTTAGAACGGAGTCACCTAGTGCAG,10200 fluorescence intensity (a.u.)
4,GCGCTACGGACGGAAGAGACGGAGTGGCACGGAATAAAGACGGAGTCACCTAGTGCAG,61600 fluorescence intensity (a.u.)
5,ACTCGCGATATGCTTGTAACTTGGTTTGGTATTCCATTCTCGGAGTCACCTAGTGCAG,9670 fluorescence intensity (a.u.)
6,ATCCCAATCCATGATCCAGCCATTCATCATCTGCATATATCGGAGTCACCTAGTGCAG,9790 fluorescence intensity (a.u.)
7,ATCCACTTATATATACACACATTTGTAATTTGTATCTATACGGAGTCACCTAGTGCAG,8270 fluorescence intensity (a.u.)
8,TTGATTTCTCTGAGTTTGTGTTCTTGGCATCATCATCATTCGGAGTCACCTAGTGCAG,11400 fluorescence intensity (a.u.)
9,CACGCACCGCCCATGCGTCCTTATCCACCCACCTCTCCACCGGAGTCACCTAGTGCAG,8240 fluorescence intensity (a.u.)
10,CTTTTCTTTTCAATTTTTTGAGCGTTGACCATACTTAAATCGGAGTCACCTAGTGCAG,14800 fluorescence intensity (a.u.)
11,GTGGGTTTCTAGCATCATAGGGGTATTGTAGTAACTTCCTCGGAGTCACCTAGTGCAG,17400 fluorescence intensity (a.u.)
12,AAGAGGGTGGGTTGTTGGGGAGAGGGGAGGGAGGAGGATTCGGAGTCACCTAGTGCAG,20100 fluorescence intensity (a.u.)
13,GGGAGGGGCTGCTAATTCGGTGTGATTAGTACAGTAGTTTCGGAGTCACCTAGTGCAG,10100 fluorescence intensity (a.u.)
14,GTGTTTGATTTGCCTCTCTTAAGAACCACTGTGAAAACATCGGAGTCACCTAGTGCAG,9680 fluorescence intensity (a.u.)
15,TTCGTTCCGATTCTTTTTTTTTCATTTGCTATGCATCTTCCGGAGTCACCTAGTGCAG,11000 fluorescence intensity (a.u.)
16,GGTTGCTGTGGTTGGCGAGGTGGGGTGGGGCTTGGAGTAACGGAGTCACCTAGTGCAG,27400 fluorescence intensity (a.u.)
17,TGTTATTATGTTTCAGGAATACTTCCTCTGGTTATAAATACGGAGTCACCTAGTGCAG,9850 fluorescence intensity (a.u.)
18,GCCAAGGCCTTACTGCTGCTTCTGTTTCTTGCCACCAATGCGGAGTCACCTAGTGCAG,9650 fluorescence intensity (a.u.)
19,TCAAACCTCGCGACTTCTTCTTCCACCTCTCGCTCCGGGCCGGAGTCACCTAGTGCAG,11800 fluorescence intensity (a.u.)
20,CCACCTCGTTTTATGTAAAACACTTAATCTTCAACTTCAGCGGAGTCACCTAGTGCAG,8860 fluorescence intensity (a.u.)
21,GGGGAAATTTTCACGAGGGAGAGGGAGGGGAGGGATATTTCGGAGTCACCTAGTGCAG,23200 fluorescence intensity (a.u.)
22,GCGGCGGCGGGGCGGCGTCGGGGAGGGAGGAGGAGCAGTGCGGAGTCACCTAGTGCAG,10700 fluorescence intensity (a.u.)
